# Bioassay records (PubChem BioAssay)
# SSB-PriA inh: blocks PriA binding to SSB C-terminal tail; AlphaScreen SSBct-PriA binding, biotinylated peptide; inhibition, % at 33 µM; 430,000 tested, 0.6% active; in the data active means inhibition mostly above about 37%, no sharp cut-off; inactive means mostly below about 20%;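 further: plate controls were negative control peptide for no effect and reference peptide for full effect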
# ugtP null kill: growth inhibition of S. aureus ugtP deletion strain | S. aureus RN4220 ugtP deletion, OD600 growth, 16 h | growth inhibition, % (concentration not given with the values) | 330,000 tested, 0.54% active | AID 1259309; in the data active means growth inhibition above about 68%;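 further: plate controls were untreated wells for no effect and antibiotic for full effect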
# DUSP3 inh: inhibitors of human VHR1 phosphatase (DUSP3) | P51452 | recombinant VHR phosphatase, pNPP absorbance | inhibition, % at 13.3 µM | 290,000 tested, 0.52% active | AID 1654; in the data active means inhibition above about 50%
# Target sequence (P51452 whole entry, looked up): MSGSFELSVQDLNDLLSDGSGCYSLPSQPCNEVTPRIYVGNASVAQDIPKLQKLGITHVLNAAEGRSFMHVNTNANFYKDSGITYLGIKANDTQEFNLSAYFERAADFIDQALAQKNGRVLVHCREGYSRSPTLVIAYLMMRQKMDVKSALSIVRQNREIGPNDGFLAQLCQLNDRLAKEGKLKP
# Sa RN4220 lethal: kills Staphylococcus aureus RN4220 | 330,000 tested, 0.33% active | inhibition, % (no concentration beside the values) | S. aureus RN4220 growth, OD600, 16 h | AID 1259311; in the data active means inhibition above about 85%;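 further: plate controls were untreated cells for no effect and reference antibiotic for full effect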
# CCHF vOTU inh: CCHFV vOTU protease inhibition | Pep-AMC fluorescence | inhibition, % at 11.5 µM | 370,000 tested, 0.55% active; in the data active means inhibition above about 30%; further: 0% = vehicle wells with enzyme and 100% = no enzyme wells
# An asterisk follows results filed as active; . = no result shown; ! = not confirmed by another sample. An excerpt weighted towards active compounds, which were near 1.5% of everything screened.
SMILES,SSB-PriA inh,ugtP null kill,DUSP3 inh,Sa RN4220 lethal,CCHF vOTU inh
COc1ccccc1N1CCN(C(=O)c2csc(Nc3ccccc3)n2)CC1,24.0*,.,.,.,.
C=CCN1C(=O)SC(CC(=O)Nc2ccc(Br)cc2)C1=O (stereo not given),-18.0,.,.,.,.
O=C(NN=Cc1ccc([N+](=O)[O-])o1)c1cn(-c2ccccc2)nc1-c1ccc(F)cc1,7.3,98.2*,.,70.6,.
COc1cccc(CN(C)CC(=O)Nc2cc(S(=O)(=O)N3CCCC3)ccc2Cl)c1OC,42.1*,4.6,.,0.8,7.0
Cc1cc2cc3c(cc2nc1SCC(=O)N1CCCC1)OCCO3,-1.9,-4.7,52.9*,2.9,0.0
COc1cccc(Nc2nc(C(N)CC(C)C)cs2)n1 (stereo not given),.,.,.,.,16.2
Cc1ccc(C(N)=NOC(=O)N2c3ccccc3Sc3ccccc32)cc1,57.0*,.,.,.,.
Cc1ccc(/C(N)=N/OC(=O)N2c3ccccc3Sc3ccccc32)cc1,.,-12.4,.,5.6,18.5
Cc1cccc(-n2c(SCC(N)=O)nc3c(c2=O)C2(CCCC2)Cc2ccccc2-3)c1,1.6,74.2,-6.1,-1.4,-15.0
O=C1Nc2ccc(Br)cc2C12NNc1ccccc1O2 (stereo not given),9.3,96.8*,24.2,85.4,8.9
c1ccc(-c2nc(NCC3CCCO3)c3ccccc3n2)nc1 (stereo not given),88.9*,-16.0,16.7,0.6,-1.1
CCOc1ccc2[nH]cc(S(=O)(=O)c3ccc(F)cc3)c(=O)c2c1,-7.7,3.2,46.1,8.5,2.0
NNc1nc(-c2ccccc2)cc(-c2ccccc2O)n1,39.9*,4.8,26.9,17.4,.
CCCn1c(C(=O)N2CCC(n3ccnn3)C2)cc2c(=O)n3ccccc3nc21 (stereo not given),3.0,.,.,.,.
CCCCS(=O)(=O)NCC1CCN(c2nccnc2C#N)CC1,-16.0,.,.,.,.
O=C(CN1CCN(c2ccccn2)CC1)Nc1ccccc1F,0.3,1.8,57.0*,3.1,-11.5
O=c1nc(-c2ccccc2)c2cc(SC(F)F)ccc2[nH]1,-0.1,15.6,52.8*,3.5,-16.5
Cc1cc(N=Nc2ccc(Cl)cc2)cc(CN2CCCC2)c1O,72.0*,37.1,-19.4,1.3,9.7
CCCOc1ccc(CSc2n[nH]c(C)n2)cc1,-17.9,.,-19.5,.,-11.8
CN(CC1Cc2ccccc2CO1)C(=O)c1ccno1 (stereo not given),-5.0,.,.,.,.
Cc1ccc(NS(C)(=O)=O)cc1N1CCCC1=O,2.0,.,.,.,.
NNC(=O)CSc1cccc2cccnc12,4.0,3.6,-8.4,-0.7,7.5
COC(=O)C1C(C)=NC2=C(C(=O)CC(C)(C)C2)[C@H]1c1cc(C)nn1C (stereo not given in full),0.0,.,.,.,.
CC(Oc1ccc(Cl)cc1Cl)C(=O)Nc1ccc(-c2cn3c(n2)SCC3)cc1 (stereo not given),34.0,.,.,.,.
CCCN1CCCc2cc(CCNS(=O)(=O)CCc3ccccc3)ccc21,71.0*,.,.,.,.
SMILES,SSB-PriA inh,ugtP null kill,DUSP3 inh,Sa RN4220 lethal,CCHF vOTU inh
Cc1ccc2nc(NNC(=O)c3ccc(S(=O)(=O)N4CCc5ccccc5C4)cc3)sc2c1,95.0*,18.7,0.2,9.3,-2.2
O=C(O)c1ccnc(C(=O)O)c1,56.9*,5.5,15.4,2.3,-10.2
CC(C)COC(=O)c1cccc2c1-c1ccccc1C2=NO,9.7,96.3*,.,-4.1,.
Cc1c(NS(=O)(=O)c2cc(C(=O)N3CCCC(C)C3)ccc2Cl)c(=O)n(-c2ccccc2)n1C (stereo not given),-11.8,1.2,.,3.4,2.5
O=C(CNS(=O)(=O)c1ccccc1Br)OCC(=O)N1CCc2ccccc21,-6.7,3.0,20.8,9.0,6.5
Cc1cnc2n(c1=O)C[C@H](C(=O)NC1CC1)CS2,-10.0,.,.,.,.
CCc1nnc(NN=Cc2ccc(OC(C)=O)c(OC)c2)n1N,1.3,8.6,.,5.7,.
COc1nc(SC)nc(Cl)c1Cc1ccc(OC(C)C)cc1,1.7,92.1*,7.3,-7.3,10.8
COc1cccc2c(=O)n(CC(=O)Nc3ccc(F)cc3)ccc12,104.2*,-7.5,-1.9,-5.6,4.8
C(=N\Nc1ncnc2sc3c(c12)CCC3)/c1cccs1,.,.,9.7,.,4.9
COc1ncc(NC(=O)Nc2ccc(C)c(F)c2)c(N(C)C)n1,-6.0,.,.,.,.
Cc1ccccc1S(=O)(=O)Cc1ccc(C(=O)NCCCN2CCC(C)CC2)o1,-12.0,4.1,56.8*,6.0,2.2
CC(C)=NNc1nc2ccccc2[nH]1,69.0*,.,.,.,.
COC12C(COC(N)=O)C3=C(C(=O)C(C)=C(N)C3=O)N1CC1C2N1C (stereo not given),-7.4,100.3*,16.5,100.0*,6.2
Cc1cccc(NC(=S)N(CCc2nc3cc(C)c(C)cc3[nH]2)Cc2cccnc2)c1,-14.2,7.7,37.0,2.6,8.2
COc1cccc(OCC(=O)Nc2ccc3c(c2)CN(C(=O)C2CC2)CC3)c1,4.0,.,.,.,.
O=C(NCc1ccccc1)C1CCN(S(=O)(=O)c2ccc(N3CCCC3=O)cc2)CC1,-2.5,6.0,52.5*,0.7,-1.1
CNC(=O)c1nnsc1S(=O)c1ccc(Cl)cc1 (stereo not given),2.8,100.3*,6.9,99.3*,1.9
COc1ccc(CN(C)C(=O)c2ccc(NS(=O)(=O)c3ccccc3)cc2)c(OC)c1,3.8,45.0,.,1.6,16.0
CN(C)c1ccc(CCCNC(=O)CCc2ccccc2)cc1,16.0,.,.,.,.
Cc1cccc(NC2=Nc3ccccc3N3C2=Nc2c(c(C)nn2-c2ccccc2)C3c2ccc(O)c(O)c2)c1 (stereo not given),-35.0,97.4*,23.1,47.1,22.7
CCOC(=O)c1c(C)[nH]c(C2=NNC(=Nc3ccccc3OC)SC2)c1C,53.5*,-0.7,16.4,5.6,-6.6
Cc1ccc(NC(=O)COC(=O)c2ccc([N+](=O)[O-])s2)c(C)c1,-9.5,2.6,16.4,5.6,-1.3
O=C(Nc1ccc(-c2ccc3nnc(-c4ccncc4)n3n2)cc1)c1cccc([N+](=O)[O-])c1,-5.0,.,.,.,.
O=[N+]([O-])c1ccc(C=NNc2ccc3ccccc3c2)o1,55.3*,0.1,.,1.3,.
SMILES,SSB-PriA inh,ugtP null kill,DUSP3 inh,Sa RN4220 lethal,CCHF vOTU inh
C=CCn1cccc(C(=O)Nc2ccc(N(C)C)cc2)c1=O,-0.9,-9.2,56.0*,-3.0,6.4
O=C(Cc1ccccc1)NNC1CC(=O)N(c2ccc(Cl)cc2)C1=O (stereo not given),-2.4,6.4,53.0*,13.8,-12.1
CC(=O)c1cccc(NC(=O)NCc2ccc3c(c2)OCO3)c1,-4.4,-1.5,10.1,0.3,-3.6
Cc1cccc(N2CCN(C(=O)c3ccc(Cl)c(S(=O)(=O)N4CCc5ccccc5C4)c3)CC2)c1C,-0.3,0.9,59.1*,-1.1,-7.8
Cc1ccc(S(=O)(=O)N2CCOCC2)cc1NC(=O)CNCc1ccccn1,43.8*,-5.4,7.2,0.1,-9.1
Cn1c(=O)oc2cc(S(=O)(=O)N3CCC(C(=O)N4CC=C(c5ccccc5)CC4)CC3)ccc21,115.4*,15.2,4.0,5.6,-3.6
Cc1ccc(NC(=O)CCNC(=O)c2ccco2)cc1,5.6,7.1,-0.2,5.6,-12.3
Oc1cc(Nc2cccnc2)cc2cccnc12,89.1*,11.9,.,16.6,6.1
CCN(CC)CC(=O)NC1CCCc2c1cnn2-c1cc(F)cc(F)c1 (stereo not given),1.2,.,.,.,2.6
Cc1cc(NC(=O)C(=O)NCCc2ccc(N3CCCC3)cc2)no1,-8.0,.,.,.,.
O=C(O)c1cc(Br)ccn1,99.7*,1.7,7.7,6.7,2.4
